From PubChem BioAssay
MCF10A rereplic – DNA re-replication induction in MCF 10a cells; MCF 10A DNA re-replication, Hoechst nuclear intensity, 48 h; Potency, µM (series often up to 46.1 µM), for the others: at the top dose activity, positive = re-replication, most hits filed as activators; 2.9% of 350,000 active; AID 624296; also: % of control where 0% means no effect; nearly all actives have a fitted effect of over 50% in size
Mito fusion yeast – mitochondrial division inhibition or fusion activation; S. cerevisiae fusion-defective mutant growth rescue, CellTiterGlo 48 h; Potency, µM (series often up to 46.1 µM), inactives show at the highest dose growth rescue (activation), most hits filed as activators; 0.23% of 320,000 active; also: % of control where 0% means no effect; nearly all actives have a fitted effect of over 45% in size
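S. cerevisiae fusion-defective temperature-sensitive mutants (e.g. fzo1-1, mgm1-5) grown 48 h at 37C in YPEG (ethanol/glycerol non-fermentable) medium with 23 nl compound per well; growth rescue read as CellTiterGlo luminescence.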
a7 integrin act – activates integrin-mediated alleviation for muscular dystrophy; alpha7betagal myoblasts, beta-gal FDG fluorescence, 48 h; Potency, µM (titrated, usually from 38.3 µM), for the others: at the highest dose activation, hits mostly activators; 0.064% of 350,000 active; AID 624291;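 also: 100% = response of the positive control SU9516; nearly all actives have a fitted effect of over 60% in size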
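Alpha7betagal+/- myoblasts (passage 13) were plated 16-24 hr, then exposed to compounds (1:260 dilution of DMSO stock) for 48 hours at 37C. After MPER lysis, β-galactosidase reporter activity was read as FDG fluorescence (ex 480/em 540) after 30 minutes.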
SW480 rereplic – DNA re-replication induction in SW480 cells | 1.8% of 340,000 active | Potency, µM (highest dose often 46.1 µM), without a hit: top-dose re-replication activation, hits mostly activators | SW480 DNA re-replication, Hoechst DNA content imaging, 48 h | AID 624297; also: % of control where 0% means no effect; nearly all actives have a fitted effect of over 55% in size
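Treated cells incubate 48 hr (37 C, 5% CO2), are stained 40 min with Hoechst, and nuclear fluorescence is enumerated; a rise in nuclei with high DNA signal marks re-replication.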
A-T KAP1 phos – potential ataxia-telangiectasia treatment; F2112 A-T fibroblasts, KAP-1 phosphorylation AlphaLISA; neocarzinostatin DNA damage 30 min before lysis; Potency, µM (titrated, usually from 57.5 µM), without a hit: top-dose activation, actives largely listed as activators; 0.19% of 320,000 active; AID 485349; also: % of control where 0% means no effect; nearly all actives have a fitted effect of over 45% in size
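hTERT-immortalized A-T patient fibroblasts (F2112), 500 cells/well in OPTI-MEM, 1% FBS, got compounds for 60 min, then NCS for 30 min at 37C. Lysates were then assayed for phospho-KAP-1 by AlphaLISA (anti-pKAP1 donor, anti-KAP1 acceptor beads), 6 hr at 25C.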
An asterisk follows results filed as active; ? = inconclusive; · = no result given; [ ] = remark or other dose. This is a sample that favours compounds with a hit; in the whole collection about 4.2% have one here. Calls follow the shape of the dose curve; as a rule, active = well fitted activation curve with a large enough effect; inconclusive = small, poorly fitted or top-dose-only effect; inactive = no such curve, though single readings can be large or run the other way. Potency is read from the fitted curve at half-maximal effect.

SMILES	MCF10A rereplic	Mito fusion yeast	a7 integrin act	SW480 rereplic	A-T KAP1 phos
N=C1C(c2nc3ccccc3s2)=C(O)CN1Cc1ccco1	12%	8%	5%	?	0%
CCOCCC(=O)Nc1nnc(CCc2ccccc2)s1	0%	-2%	-55%	1%	-12%
Cc1ccc(C(=O)NC(=S)c2c(C)cc3ccccn23)cc1	·	·	-13%	·	·
CC(C)C[C@H]1CNC(=S)N1CC1CCN(CC2CCCC2)CC1	?	·	3%	0.026µM*	·
Cc1sc(NC(=S)NC(=O)CCc2ccccc2)c(C(N)=O)c1C	0.13µM*	-7%	-7%	0.29µM*	-3%
COc1ccc(C)cc1S(=O)(=O)N1CCCC(N2CCN(c3ccccc3)CC2)C1 (stereo not given)	·	·	-6%	·	·
Cc1ccc(C(=O)O/N=C(\N)c2ccccn2)c(C)c1	7.3µM*	2%	23%	?	-5%
CC(C)CN1CCN(CCCOC(=O)Nc2cccc3ccccc23)CC1C (stereo not given)	?	·	-34%	6%	·
Cc1c(NC(=O)CSc2nnc3c4ccccc4n(CCc4ccccc4)c3n2)c(=O)n(-c2ccccc2)n1C	8.2µM*	0%	5%	?	2%
CCc1cccc(C)c1NC(=S)NCc1ccc2c(c1)cc(C)n2C	15µM*	-7%	-16%	15µM*	0%
Cc1ccc2cc(CN(Cc3ccco3)C(=O)c3cccs3)c(=O)[nH]c2c1	2.6µM*	3%	-16%	15µM*	8%
CSc1nc(SCC(=O)NC(c2ccccc2)c2ccccc2)c2c3c(sc2n1)CN(C)CC3	5.2µM*	2%	-28%[7.66 µM]	5.8µM*	1%
O=[N+]([O-])c1cccc(-c2cn3ccccc3n2)c1	3%	7%	16%	-31%	0%
CCCCOc1ccc(/C(O)=C(\C#N)c2nc3ccccc3[nH]2)cc1	1%	-7%	-3%	3%	19%
CC(/C=C1\SC(=S)N(NC(=O)c2cccc(O)c2)C1=O)=C\c1ccccc1	12µM*	-24%	-16%	-5%	-7%
Cc1ccc(S(=O)(=O)N2CCCCC2)cc1NC(=O)CCOc1ccccc1	6%	-5%	-18%	10%	1%
COc1cc2cc(/C=C/C(=O)c3ccco3)c(Cl)nc2cc1OC	23µM*	-2%	-3%	21µM*	-2%
CCOc1cc(/C=N/NC(=O)c2cc(C)n(-c3ccc(F)cc3)c2C)ccc1O	11%	1%	6%	-17%	3%
Cc1ccc(C2C(C(=O)c3cc4ccccc4o3)=C(O)C(=O)N2c2cc(C)on2)cc1 (stereo not given)	9.2µM*	-2%	1%	?	-17%
O=C(CSc1nnc2ccc(-c3cccnc3)nn12)Nc1ccccc1F	0%	-4%	-13%	-13%	-2%
O=C(CCCCCNC(=O)c1ccccc1)N/N=C/c1ccco1	1%	4%	-7%	-3%	-3%
CC(C)C(=O)Nc1ccc(-c2nc3ncccc3o2)cc1	17%	-1%	5%	2%	2%
CCCn1c(=O)c(C(=O)NNS(=O)(=O)c2ccc(Cl)cc2)c(O)c2ccccc21	15µM*	-1%	19%	-3%	0%
Cc1ccc(Cn2c(C(C)Nc3nc(-c4ccc(Cl)c([N+](=O)[O-])c4)cs3)nc3cc(C(F)(F)F)ccc32)cc1 (stereo not given)	-31%	·	-22%	0.92µM*	·
COCCCNC(=O)CN1C(=O)/C(=C/c2ccccc2)Sc2ccccc21	-2%	6%	4%	-12%	40µM*
SMILES	MCF10A rereplic	Mito fusion yeast	a7 integrin act	SW480 rereplic	A-T KAP1 phos
COc1ccc(-c2cnnc(N/N=C/c3ccc(O)c(OC)c3)n2)cc1	15µM*	-4%	1%	16µM*	2%
CCOC(=O)C1(Cc2cccc(OC)c2)CCN(Cc2cc(OC)ccc2OC)CC1	?	0%	-52%	23µM*	-3%
CCOC(=O)c1cc2sccc2n1Cc1ccccc1	14%	-10%	-2%	-3%	?
CN=c1scc(-c2cccs2)n1/N=C/c1ccc(O)c(O)c1O	8%	6%	-25%	?	-3%
Oc1cc(NCc2cccnc2)ccc1-c1nc2ccccc2o1	21µM*	7%	-51%	?	9%
CN(C)c1ccc(CNc2ncn[nH]2)cc1	-10%	4%	24%	-13%	4%[11.5 µM]
CC(=O)c1ccc2c(c1)Cc1cc(C(C)=O)ccc1-2	-4%	0%	20%	-3%	4%
